Results filed as inconclusive are left out. The source made the active and inactive calls. The calls were made as follows: active = hit-call score of the fitted dose curve at least 0.9, where 1 is the maximum; inconclusive = response in the unintended direction; inactive = score below 0.9.
target: human MAP Kinase-Activated Protein Kinase 5 (MAPKAPK5), MAPKAPK5 (gene 8550) (UniProt Q8IW41); assay: NVS_ENZ_hMAPKAPK5: NovaScreen (NVS) Enzymatic Assay for human MAP Kinase-Activated Protein Kinase 5 (MAPKAPK5)
Procedure: NVS_ENZ_hMAPKAPK5 is a biochemical, single-readout assay that uses extracted gene-proteins in a cell-free assay. Measurements were taken 1 hour after chemical dosing in a 384-well plate.NVS_ENZ_hMAPKAPK5 is one of one assay component(s) measured or calculated from the NVS_ENZ_hMAPKAPK5 assay. It is designed to make measurements of enzyme activity, a form of enzyme reporter, as detected with fluorescence intensity signals by Fluorescence and electrophoretic mobility shift technology.Data from the assay component NVS_ENZ_hMAPKAPK5 was analyzed into 1 assay endpoint. This assay endpoint, NVS_ENZ_hMAPKAPK5, was analyzed in the positive analysis fitting direction relative to DMSO as the negative control and baseline of activity. Using a type of enzyme reporter, loss-of-signal activity can be used to understand changes in the enzymatic activity as they relate to the gene MAPKAPK5. Furthermore, this assay endpoint can be referred to as a primary readout, because this assay […]. To generalize the intended target to other relatable targets, this assay endpoint is annotated to the kinase intended target family, where the subfamily is serine/threonine kinase.
Binding assays used specific radioligands (tritiated, iodinated) with non-radioactive competitive displacement ligands in agonist or antagonist protocols (as indicated) and various reference compounds and inhibitors to titrate specific binding to receptors and transporters. Most enzyme assays (CYPs, kinases, phosphatases, proteases, HDACs) used recombinant protein and specific substrates (fluorescence mostly, some colorimetric and radioactive) and inhibitors, followed by a biochemical separation of substrate and product. All assays for the biochemical HTS were initially run in duplicate at a single concentration (10 uM for CYP450 assays and 25 uM for all others). Assay-chemical combinations meeting a pre-defined threshold (e.g., 30% inhibition and other criteria defined below) were then run in singleton concentration-response format with maximum concentration of 20 uM for CYPs and 50 uM for all others. Each assay was run with positive and negative controls, and concurrent controls on every plate. The follow-up (secondary) screen tested active chemical-pairs in concentration series, as well as a few additional assays not tested in the primary screen, some selected negative inactives, and several cases re-run in the concentration series for confirmatory purposes.

human MAP Kinase-Activated Protein Kinase 5 (MAPKAPK5), MAPKAPK5 (gene 8550), sequence (Q8IW41 whole entry, looked up): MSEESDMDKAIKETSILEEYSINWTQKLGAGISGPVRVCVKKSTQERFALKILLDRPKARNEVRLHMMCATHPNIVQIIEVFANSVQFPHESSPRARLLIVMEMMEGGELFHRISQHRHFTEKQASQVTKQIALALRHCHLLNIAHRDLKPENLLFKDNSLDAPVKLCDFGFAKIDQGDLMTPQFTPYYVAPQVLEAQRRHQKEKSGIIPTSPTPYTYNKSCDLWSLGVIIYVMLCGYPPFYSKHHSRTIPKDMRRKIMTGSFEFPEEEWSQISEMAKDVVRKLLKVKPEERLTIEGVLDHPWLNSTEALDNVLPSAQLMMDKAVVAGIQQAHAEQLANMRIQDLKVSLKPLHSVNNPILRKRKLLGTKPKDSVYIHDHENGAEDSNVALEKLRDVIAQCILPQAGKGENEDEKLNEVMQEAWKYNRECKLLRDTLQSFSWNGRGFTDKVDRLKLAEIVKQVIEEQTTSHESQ

| SMILES | AC50 | outcome |
| --- | --- | --- |
| S=C([S-])NCCNC(=S)[S-].[Mn+2] | 0.789 µM (active) |  |
| S=C(S)NCCNC(=S)S.[Mn+2].[S-]C([S-])=NCCN=C([S-])[S-].[Zn+2] | 2.41 µM (active) |  |
| CCOC(=O)[C@H](C)Oc1ccc(Oc2nc3ccc(Cl)cc3o2)cc1 |  | inactive |
| N#CSCSc1nc2ccccc2s1 | 14.7 µM (active) |  |
| O=C(O)C1(C(=O)Nc2ccc(Cl)cc2Cl)CC1 | 19.1 µM (active) |  |
| CCN(CC)C(=O)c1cccc(C)c1 |  | inactive |
| O=C(Nc1ccc([N+](=O)[O-])cc1Cl)c1cc(Cl)ccc1O |  | inactive |

Reference: PubChem BioAssay AID2283176 (EPA ToxCast)
